Assay results as given in PubChem BioAssay (NCI).
The panel holds about 83,000 compounds, 20% with a hit somewhere; the sample as a whole holds those more often.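 Negative percent growth values reflect cell death: -40 means 40% of the cells present at the start died, and -100 means all died.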 Calls of active or inactive are those of the source. The calls were made as follows: active = growth percent below 10; inactive = the rest.

Tests used:
Assay in all cases: NCI-60 one-dose screen, 48 h (100 = growth as untreated, 0 = no growth, -100 = all killed)
Conditions in all cases: 10 µM unless noted
SR leukemia = tested on: SR leukemia
RPMI-8226 leukemia = tested on: RPMI-8226 leukemia
OVCAR-8 ovarian = tested on: OVCAR-8 ovarian
OVCAR-5 ovarian = tested on: OVCAR-5 ovarian
OVCAR-4 ovarian = tested on: OVCAR-4 ovarian
SK-OV-3 ovarian = tested on: SK-OV-3 ovarian
IGROV1 ovarian = tested on: IGROV1 ovarian
HS 578T breast = tested on: HS 578T breast
NCI/ADR-RES ovarian = tested on: NCI/ADR-RES ovarian
OVCAR-3 ovarian = tested on: OVCAR-3 ovarian

Measured: growth

O=c1[nH]nc(-c2ccccc2)c2sc3ncc(-c4ccc(Br)cc4)n3c12
inactive: SR leukemia 26.1% | RPMI-8226 leukemia 12.4% | OVCAR-8 ovarian 46.5% | OVCAR-5 ovarian 90.4% | OVCAR-4 ovarian 85.5% | SK-OV-3 ovarian 70.6% | IGROV1 ovarian 40.4% | HS 578T breast 32.4% | NCI/ADR-RES ovarian 98.2%

CCCCCCNC(=O)Nc1ccc2cc3ccc(NC(=O)NCCCCCC)cc3nc2c1
inactive: OVCAR-4 ovarian 56.9% | SK-OV-3 ovarian 13.2% | NCI/ADR-RES ovarian 100%
active: SR leukemia -33% | RPMI-8226 leukemia 0.729% | OVCAR-8 ovarian -82.7% | OVCAR-5 ovarian 9.67% | OVCAR-3 ovarian -5.6% | HS 578T breast -53.7%

COc1ccc(-c2nc([C@@H](C)Sc3nc(N)cc(N)n3)c(C)s2)cc1OCCN1CCOCC1
inactive: SR leukemia 97.5% | RPMI-8226 leukemia 70.3% | OVCAR-8 ovarian 95.8% | OVCAR-5 ovarian 121% | OVCAR-4 ovarian 106% | SK-OV-3 ovarian 131% | OVCAR-3 ovarian 102% | HS 578T breast 94.2% | NCI/ADR-RES ovarian 101%

CC1(C)CC(O)CCCCCCOc2c(CN)cccc2NC(=O)c2nc(cnc2N)-c2ccc(cc2)S1(=O)=O (stereo not given)
active: SR leukemia -16.8% | RPMI-8226 leukemia -41.5% | OVCAR-4 ovarian -22.1% | OVCAR-3 ovarian -5.21%
inactive: OVCAR-8 ovarian 23.5% | OVCAR-5 ovarian 68.4% | SK-OV-3 ovarian 44.9% | HS 578T breast 13.2% | NCI/ADR-RES ovarian 67.1%

Cn1cc(CC2CC(=O)N(c3ccccc3)C2=O)sc1=NC(=O)c1ccccc1 (stereo not given)
inactive: SR leukemia 96% | RPMI-8226 leukemia 105% | OVCAR-8 ovarian 104% | OVCAR-5 ovarian 95.2% | OVCAR-4 ovarian 103% | SK-OV-3 ovarian 97.1% | HS 578T breast 89.8% | NCI/ADR-RES ovarian 97.5%

Brc1ccc2[nH]cc(-c3cncn3CCc3ccccc3)c2c1
inactive: SR leukemia 40.7% | RPMI-8226 leukemia 29.7% | OVCAR-8 ovarian 66.9% | OVCAR-5 ovarian 71% | OVCAR-4 ovarian 25.9% | SK-OV-3 ovarian 64.9% | OVCAR-3 ovarian 36.7% | HS 578T breast 12.8% | NCI/ADR-RES ovarian 49.6%

C=C1C(=O)O[C@H]2[C@H]1CC/C(COC(=O)NCCc1c[nH]c3ccc(OC)cc13)=C\CC[C@@]1(C)O[C@@H]21
active: RPMI-8226 leukemia -18.4% | OVCAR-4 ovarian -13.1% | IGROV1 ovarian -5.2%
inactive: SR leukemia 11.6% | OVCAR-8 ovarian 20.4% | OVCAR-5 ovarian 51.8% | SK-OV-3 ovarian 118% | HS 578T breast 79.9% | NCI/ADR-RES ovarian 83.5%

O=[N+]([O-])c1ccc(NC(=S)N/N=C/c2cc3ccccc3n3nnnc23)cc1
inactive: RPMI-8226 leukemia 47.7% | OVCAR-8 ovarian 71.2% | OVCAR-5 ovarian 79.6% | OVCAR-4 ovarian 63.8% | SK-OV-3 ovarian 73.7% | OVCAR-3 ovarian 14.3% | HS 578T breast 67% | NCI/ADR-RES ovarian 51.7%
active: SR leukemia 4.33%

CN[C@@H](C)C(=O)N[C@H]1CCS[C@H]2CC(C)(C)[C@@H](C(=O)N[C@H]3c4ccccc4C[C@H]3OCC#CC#CCO[C@@H]3Cc4ccccc4[C@@H]3NC(=O)[C@H]3N4C(=O)[C@@H](NC(=O)[C@H](C)NC)CCS[C@H]4CC3(C)C)N2C1=O
active: OVCAR-4 ovarian -33.1% | SK-OV-3 ovarian -71.6%
inactive: SR leukemia 36.1% | RPMI-8226 leukemia 71.2% | OVCAR-8 ovarian 77.3% | OVCAR-5 ovarian 109% | OVCAR-3 ovarian 86.2% | HS 578T breast 82.2% | NCI/ADR-RES ovarian 109%

Cc1ccc(NC(=O)Cc2ccc(/C=C/C(=O)c3ncc[nH]3)cc2)cc1
active: SR leukemia 7.24% | RPMI-8226 leukemia -11.4% | OVCAR-8 ovarian 8.42%
inactive: OVCAR-5 ovarian 64.2% | OVCAR-4 ovarian 58% | SK-OV-3 ovarian 84.4% | OVCAR-3 ovarian 15.3% | HS 578T breast 42.9% | NCI/ADR-RES ovarian 38.3%

COc1ccc(C(=O)CSc2nc(-c3cc(OC)ccc3OC)cc(-c3ccc(Cl)cc3)c2C#N)cc1
inactive: SR leukemia 65.3% | RPMI-8226 leukemia 78.5% | OVCAR-8 ovarian 61.2% | OVCAR-5 ovarian 81.2% | OVCAR-4 ovarian 24.8% | SK-OV-3 ovarian 33.3% | OVCAR-3 ovarian 98.1% | HS 578T breast 57.8% | NCI/ADR-RES ovarian 77.5%

N#Cc1cccc(-c2ccc3c(c2)NC(=O)/C3=C\c2ccc[nH]2)c1
active: SR leukemia 3.89%
inactive: RPMI-8226 leukemia 54.1% | OVCAR-8 ovarian 85.9% | OVCAR-5 ovarian 38.5% | OVCAR-4 ovarian 30.9% | SK-OV-3 ovarian 24.1% | OVCAR-3 ovarian 30.7% | HS 578T breast 92.1% | NCI/ADR-RES ovarian 76.1%

O=c1c2c(c(=O)n1O)c1c3ccc[nH]c3nc1c1nc3[nH]cccc3c12
inactive: SR leukemia 32.2% | RPMI-8226 leukemia 93.9% | OVCAR-8 ovarian 67.1% | OVCAR-5 ovarian 103% | OVCAR-4 ovarian 78.7% | SK-OV-3 ovarian 89.2% | OVCAR-3 ovarian 98.3% | HS 578T breast 83.3% | NCI/ADR-RES ovarian 89.6%

CCCCCCNC(=O)Oc1ccc(/C(=C(\C)c2ccccc2)c2ccc(OCCN3CCCCC3)cc2)cc1
active: SR leukemia -8.47%
inactive: RPMI-8226 leukemia 39.6% | OVCAR-8 ovarian 76.6% | OVCAR-5 ovarian 93.9% | OVCAR-4 ovarian 71% | SK-OV-3 ovarian 71.8% | OVCAR-3 ovarian 66.9% | HS 578T breast 76.3% | NCI/ADR-RES ovarian 63.1%

COc1cccc(C(=O)NNc2nc(Cl)nc(N3CCN(C(c4ccccc4)c4ccccc4)CC3)n2)c1
active: SR leukemia -23.8% | IGROV1 ovarian 2.85%
inactive: RPMI-8226 leukemia 88% | OVCAR-8 ovarian 71.1% | OVCAR-5 ovarian 97.3% | OVCAR-4 ovarian 72.2% | SK-OV-3 ovarian 96% | HS 578T breast 91.6% | NCI/ADR-RES ovarian 88%

COc1cc2nc(-c3ccc(Cl)cc3)cc(OCCCN3CCCCC3)c2cc1OC
inactive: RPMI-8226 leukemia 21% | OVCAR-8 ovarian 49.8% | OVCAR-5 ovarian 49.3% | OVCAR-4 ovarian 61.7% | SK-OV-3 ovarian 78.9% | OVCAR-3 ovarian 72% | HS 578T breast 62.1% | NCI/ADR-RES ovarian 46.4%
active: SR leukemia 9.98%

Cc1cnc(C(=O)Nc2nc3ccc(S(=O)(=O)Nc4ccc(C5(C(F)(F)F)CC5)cc4)cc3[nH]2)cn1
inactive: SR leukemia 18.9% | OVCAR-8 ovarian 25.8% | OVCAR-5 ovarian 38.8% | OVCAR-4 ovarian 32.9% | SK-OV-3 ovarian 36.9% | NCI/ADR-RES ovarian 15.8%
active: RPMI-8226 leukemia 6.96% | OVCAR-3 ovarian -19.3% | HS 578T breast 8.52%

COc1ccc(C(=O)Cn2c(C(=O)c3ccccc3)nc3ccccc32)cc1
active: RPMI-8226 leukemia -6.46% | OVCAR-3 ovarian 5.28% | HS 578T breast -7.32% | NCI/ADR-RES ovarian -28.3%
inactive: SR leukemia 13% | OVCAR-8 ovarian 49.3% | OVCAR-5 ovarian 62% | OVCAR-4 ovarian 40.4% | SK-OV-3 ovarian 73%

CN(C)CC(O)c1ccc(/C=C/c2ccc(Cl)cc2)cc1 (stereo not given)
inactive: OVCAR-4 ovarian 25.2% | SK-OV-3 ovarian 52.8%
active: SR leukemia -38.8% | OVCAR-8 ovarian -34.2% | OVCAR-5 ovarian 2.11% | IGROV1 ovarian -57.8% | OVCAR-3 ovarian -64.8% | HS 578T breast -26.3% | NCI/ADR-RES ovarian 5.74%

C=C1C(=O)O[C@H]2[C@H]1CC/C(CNS(=O)(=O)c1cccc3ccccc13)=C\CC[C@@]1(C)O[C@@H]21
inactive: SR leukemia 10.7% | OVCAR-8 ovarian 38.5% | OVCAR-5 ovarian 61.9% | OVCAR-4 ovarian 42.8% | SK-OV-3 ovarian 107% | IGROV1 ovarian 15.4% | OVCAR-3 ovarian 11.1% | HS 578T breast 60.9% | NCI/ADR-RES ovarian 74.3%

CCOc1ccc(Nc2nc(-c3ccc4c(c3)NC(=O)CO4)cs2)cc1
inactive: SR leukemia 64.6% | OVCAR-8 ovarian 62.8% | OVCAR-5 ovarian 92.8% | OVCAR-4 ovarian 25% | SK-OV-3 ovarian 100% | IGROV1 ovarian 94.3% | OVCAR-3 ovarian 73.7% | HS 578T breast 107% | NCI/ADR-RES ovarian 14.4%

O=S(=O)(NCCCNc1nccc(-c2c(-c3cccc(O)c3)nc3occn23)n1)c1ccc(Cl)cc1
inactive: SR leukemia 87.1% | OVCAR-8 ovarian 77.5% | OVCAR-5 ovarian 130% | OVCAR-4 ovarian 108% | SK-OV-3 ovarian 75.4% | IGROV1 ovarian 59.7% | OVCAR-3 ovarian 93.2% | HS 578T breast 92.8% | NCI/ADR-RES ovarian 112%

CCCC/C=N/NC(=S)NCc1ccccc1
inactive: SR leukemia 95% | OVCAR-8 ovarian 97.5% | OVCAR-5 ovarian 92.7% | OVCAR-4 ovarian 96.3% | SK-OV-3 ovarian 88.9% | IGROV1 ovarian 110% | OVCAR-3 ovarian 104% | HS 578T breast 95% | NCI/ADR-RES ovarian 104%

COc1ccc2nc(-c3ccc(-c4noc(-c5cc(OC)c(OC)c(OC)c5)n4)cc3)[nH]c2c1
active: OVCAR-4 ovarian -53.4%
inactive: SR leukemia 18.9% | OVCAR-8 ovarian 33.6% | OVCAR-5 ovarian 113% | SK-OV-3 ovarian 116% | IGROV1 ovarian 110% | OVCAR-3 ovarian 44.8% | HS 578T breast 72.6% | NCI/ADR-RES ovarian 45.3%

CCN1Cc2nc3sc(C)c(C)c3c(=O)n2C=C1C
active: SR leukemia -9.23%
inactive: OVCAR-8 ovarian 38.1% | OVCAR-5 ovarian 85.9% | OVCAR-4 ovarian 42.3% | SK-OV-3 ovarian 115% | IGROV1 ovarian 30.1% | OVCAR-3 ovarian 46% | HS 578T breast 43.2% | NCI/ADR-RES ovarian 30.9%

COc1ccc(C(=O)c2nc3ccccc3n2CC(=O)c2ccc(Cl)cc2)cc1
active: OVCAR-3 ovarian -6.3% | HS 578T breast 8.51% | NCI/ADR-RES ovarian -45.6%
inactive: SR leukemia 16.7% | OVCAR-8 ovarian 37.2% | OVCAR-5 ovarian 47% | OVCAR-4 ovarian 43.3% | SK-OV-3 ovarian 107% | IGROV1 ovarian 23.7%

N=C1C(c2nc3ccccc3s2)=C(O)CN1c1cc(Cl)cc(Cl)c1
inactive: OVCAR-8 ovarian 67.2% | OVCAR-5 ovarian 87% | OVCAR-4 ovarian 131% | SK-OV-3 ovarian 99.4% | IGROV1 ovarian 52.5% | OVCAR-3 ovarian 87.2% | HS 578T breast 52.7% | NCI/ADR-RES ovarian 78.9%
active: SR leukemia 7.21%

COc1ccc(CNCCN2C(=O)c3ccc4c5c(ccc(c35)C2=O)C(=O)N(CCNCc2ccc(OC)c(OC)c2OC)C4=O)c(OC)c1OC
active: SR leukemia -23.2% | OVCAR-8 ovarian -9.78% | OVCAR-5 ovarian -60.1% | OVCAR-4 ovarian -94.1% | IGROV1 ovarian -29.9% | OVCAR-3 ovarian -42.8% | HS 578T breast -34.6% | NCI/ADR-RES ovarian -3.82%
inactive: SK-OV-3 ovarian 58%

CC(=O)[C@@H]1CC[C@]2(C(N)=O)CC[C@]3(C)[C@H](CC[C@@H]4[C@@]5(C)CCCNC(C)(C)[C@@H]5CC[C@]43C)[C@@H]12
inactive: SR leukemia 43.7% | OVCAR-8 ovarian 98% | OVCAR-5 ovarian 91.5% | OVCAR-4 ovarian 84.6% | SK-OV-3 ovarian 108% | IGROV1 ovarian 93.6% | OVCAR-3 ovarian 89.3% | HS 578T breast 84.4% | NCI/ADR-RES ovarian 90.6%
